# Hit rate of the full screen: of about 13,000 compounds, about 3,200 (25%) showed an effect of 50% or more. The list shows a part of the results.
# Test system: P. falciparum stage V gametocytes
# Design: BacTiter-Glo ATP luminescence viability of purified stage V gametocytes in 384-well plates, per cent inhibition versus DMSO
# Conditions: 48 h, 5 µM; inhibitor
row,SMILES,% Inhibition [%]
1,Cc1cc2c(/C=C/C(=O)NC3CCC(CCN4CCc5ccc(C#N)cc5CC4)CC3)cccc2[nH]1 (stereo not drawn) [TCMDC-139674],-23
2,CCNC(=O)Nc1ccc(-c2cccc(-c3nc4c(C)cccc4[nH]3)c2)cc1 [TCMDC-133171],-9.855
3,CC(C)c1cc(C(=O)N[C@@H](Cc2ccccc2)[C@H](O)CNC2CCCCC2)cc(N2CCCC2=O)c1 [TCMDC-138861],41.96
4,Oc1c(C=Nn2cnnc2)sc2ccccc12 [TCMDC-125759],-2.761
5,Cc1cc(NCCCCCCCCNc2cc(C)nc3ccccc23)c2ccccc2n1 [TCMDC-137746],113.6
6,CCCN1CCN(c2ccc(NS(=O)(=O)c3ccc(C(=O)Nc4ccc(Cl)cc4)cc3)cc2)CC1 [TCMDC-136351],71.9
7,NC(N)=Nc1nc(-c2ccc(N=C(N)N3CCC[C@H]3CN3CCCC3)cc2)cs1 [TCMDC-139612],25.87
8,COc1ccc(Cc2cnc(N)nc2N)cc1OCCCOc1ccccc1 [TCMDC-137364],-5.696
9,O=C(Nc1cccc(-c2ccc(CN3CCC(O)CC3)cc2)c1)c1ccc(Cl)cc1 [TCMDC-132633],-6.492
10,CN1CCC(NCc2cccc(-c3ccc(S(=O)(=O)NCc4ccccc4)c(F)c3)c2)CC1 [TCMDC-132219],107.3
11,Cc1ccc(C(=O)NC2CCN(CCNC(=O)Nc3cc(C)nc4ccccc34)CC2)cc1 [TCMDC-136172],-7.111
12,COc1ccccc1Cn1ccnc1SCC(=O)Nc1cc(C(F)(F)F)ccc1Cl [TCMDC-124736],-16.43
13,CN1CCC(NCc2ccc(S(=O)(=O)Nc3ccc(Oc4cccc(Cl)c4)cc3)cc2)CC1 [TCMDC-136201],14.91
14,O=C(N[C@@H](CC1CCCCC1)C(=O)NCc1cccc(C(F)(F)F)c1)c1ccc(O)c(-c2ccc(Cl)c(Cl)c2)c1 [TCMDC-140836],10.47
15,Cc1sc(NC(=O)Cc2cccc(C(F)(F)F)c2)nc1-c1cccc(Cl)c1 [TCMDC-125144],54.43
16,CC(C)CNCc1cccc(-c2ccc(CN(CCCN3CCN(C)CC3)C(=O)CCC3CCCC3)cc2)c1 [TCMDC-140558],107.6
17,c1ccc2c(c1)ncc1c3ccccc3[nH]c21 [TCMDC-131258],-7.104
18,CC(C)C(C(=O)Nc1ccc(S(=O)(=O)N(C)C)cc1)c1ccc(Cl)cc1 (centres unmarked) [TCMDC-125113],56.45
19,CCCCc1ccc(-c2ccc3[nH]c(C)c(Br)c(=O)c3c2)cc1 [TCMDC-135463],34.89
20,CC(Cc1ccc(OCCN2CCN(c3cccc(Cl)c3)CC2)cc1)NCC(O)c1cccc(Cl)c1 (stereo not drawn) [TCMDC-131533],18.65

# Source: article PMC4552634, “A New Set of Chemical Starting Points with Plasmodium falciparum Transmission-Blocking Potential for Antimalarial Drug Discovery” (PLoS ONE, 2015)
